Experimental findings from PubChem BioAssay (EPA / NIEHS) are described below.

Assay [1] addresses Transcriptional activator Myb (Homo sapiens) (UniProt P10242). Put plainly: ATG_Myb_CIS: Attagene CIS-FACTORIAL HepG2 Assay for human Myeloblastosis (Myb) Proto-Oncogene Transcription Factor (AID 2282986). As to conditions: HepG2 Attagene CIS-FACTORIAL Myb reporter transcription; actives raise or lower the signal. In a few lines:
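Transiently transfected HepG2 cells, treated 24 h. Reporter mRNA quantified by RT-PCR/capillary electrophoresis; bidirectional fit relative to DMSO.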

Assay [2] has as its target Nuclear respiratory factor 1 (Homo sapiens) (UniProt Q16656). As to the kind of experiment: ATG_NRF1_CIS: Attagene CIS-FACTORIAL HepG2 Assay for human Nuclear Respiratory Factor 1 (NRF1) Orphan Gene (AID 2282987). Conditions: HepG2 NRF1 cis-element reporter, Attagene multiplex; actives raise or lower the signal. In outline:
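Cells (HepG2, transient MRTU transfection) are exposed to compound for 24 h, then RNA isolated and reporter mRNA amplified and fluorescently labelled. Fragments are separated by capillary electrophoresis; signal change is fitted bidirectionally relative to DMSO.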

A short description of assay [3]: ATG_NFI_CIS: Attagene CIS-FACTORIAL HepG2 Assay for human Nuclear Factor I (NFI) (AID 2282989). As to conditions: HepG2 cis-regulatory reporter, NFI response element transcription; actives raise or lower the signal. In a few lines: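 Cells: human liver HepG2, transiently transfected with promoter-regulated reporter transcription units. Exposure 24 h. Detection: fluorescent RT-PCR products separated by capillary electrophoresis, normalised to DMSO negative control.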

Assay [4] addresses Myc proto-oncogene protein (Homo sapiens) (UniProt P01106). As to the kind of experiment: ATG_Myc_CIS: Attagene CIS-FACTORIAL HepG2 Assay for human Myelocytomatosis (Myc) Proto-Oncogene Transcription Factor (AID 2282990). Conditions: HepG2, Attagene cis-reporter transcription factor activity; actives raise or lower the signal. In outline:
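Multiplexed cis-reporter transcription in HepG2 cells after 24 h chemical treatment. Reporter mRNA measured by RT-PCR and capillary electrophoresis fluorescence; activity fitted bidirectionally against DMSO control.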

Assay [5] can be described thus: ATG_NRF2_ARE_CIS: Attagene CIS-FACTORIAL HepG2 Assay for human Nuclear Factor Erythroid 2 Related Factor 2 (NFR2) response to Antioxidant Response Elements (ARE) (AID 2282992). As to conditions: HepG2 Attagene ARE/NRF2 reporter, transcription factor activity; actives raise or lower the signal. In outline: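 Readout: reporter mRNA quantified by RT-PCR plus FAM-labelled primer extension, HpaI digestion and capillary electrophoresis, 24 h after dosing transfected HepG2 cells. Gain or loss of signal is fitted bidirectionally against DMSO baseline.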

A short description of assay [6]: ATG_Oct_MLP_CIS: Attagene CIS-FACTORIAL HepG2 Assay for human Octamer-Binding Transcription Factor (Oct) (AID 2282993). Conditions: HepG2 Attagene cis-factorial Oct reporter, mRNA; actives raise or lower the signal. In a few lines:
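HepG2, transient MRTU transfection, cis promoter elements; 24 h dosing; RT-PCR/CE fluorescence read-out of reporter mRNA; fit both directions vs DMSO.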

The target in assay [7] is Cellular tumor antigen p53 (Homo sapiens) (UniProt P04637). As to the kind of experiment: ATG_p53_CIS: Attagene CIS-FACTORIAL HepG2 Assay for human p53 Transcription Factor (AID 2282994). Conditions: HepG2 p53 cis-element reporter, Attagene mRNA; actives raise or lower the signal. In a few lines:
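Read-out: reporter mRNA by RT-PCR plus capillary electrophoresis with fluorescence detection. Human HepG2 liver cells carried transfected multi-reporter cis-element constructs, dosed 24 h. Gain or loss of signal fitted bidirectionally against DMSO control.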

The nature of assay [8]: BSK_3C_TissueFactor: BioMAP Diversity Plus: 3C Assay for Tissue Factor Biomarker Activity (AID 2282997). Conditions: BioMAP 3C HUVEC, tissue factor biomarker readout; actives raise or lower the signal. In outline: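 After a 24 h chemical exposure of primary human umbilical vein endothelial cells, Tissue Factor levels were quantified by ELISA.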
Assay [9] is described as follows: BSK_3C_uPAR: BioMAP Diversity Plus: 3C Assay for Urokinase-type plasminogen activator receptor (uPAR) Biomarker Activity (AID 2282998). Conditions: BioMAP 3C HUVEC, uPAR biomarker ELISA; actives raise or lower the signal. In outline: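 A multiplexed primary-cell system built on human umbilical vein endothelium was used, with chemical present for 24 h before reading. Cell-surface uPAR was detected by ELISA; signal change in either direction counted against DMSO.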
On the technique in general: In an ELISA, binding on a coated surface is turned into a signal by an enzyme label.

A short description of assay [10]: BSK_3C_VCAM1: BioMAP Diversity Plus: 3C Assay for Vascular cell adhesion molecule 1 (VCAM1) Biomarker Activity (AID 2282999). Conditions: BioMAP 3C HUVEC, VCAM1 ELISA, cytokine-stimulated; actives raise or lower the signal. In outline: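 Vascular primary endothelium (human umbilical vein) was exposed to chemicals and assayed 24 h later. VCAM-1 levels came from ELISA, with DMSO serving as baseline for bidirectional fitting.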

Assay [11] is described as follows: BSK_4H_Eotaxin3: BioMAP Diversity Plus: 4H Assay for Eotaxin 3 Biomarker Activity (AID 2283000).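 For outcome: CCL26 protein level quantified by ELISA in parallel with SRB cytotoxicity check.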 As to conditions: primary human endothelial cells (HUVEC); actives raise or lower the signal. In outline: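 Chemicals were added to human umbilical vein endothelium cultures, and Eotaxin-3 was quantified by ELISA at 24 h. Values were derived by bidirectional fitting with DMSO serving as negative control and activity baseline.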

For assay [12], the target named is human Peroxisome Proliferator-activated Receptor alpha (PPARa), PPARA (gene 5465) (UniProt Q07869). Put plainly: ATG_PPARa_TRANS: Attagene TRANS-FACTORIAL HepG2 Assay for human Peroxisome Proliferator-activated Receptor alpha (PPARa) (AID 2283001; active = hit-call score of the fitted dose curve at least 0.9, where 1 is the maximum). In outline:
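Exposure: 24 h, transiently transfected HepG2 cells. Endpoint: GAL4-UAS reporter mRNA, RT-PCR with capillary electrophoresis fluorescence. Baseline: DMSO; increases fitted.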

Read-out in assay [13]: Intercellular Adhesion Molecule 1 (ICAM1), ICAM1 (gene 3383)
Put plainly: BSK_3C_ICAM1: BioMAP Diversity Plus: 3C Assay for Intercellular Adhesion Molecule 1 (ICAM1) Biomarker Activity (AID 2283003). Conditions: primary human endothelial cells (HUVEC); actives raise or lower the signal. In outline: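 ELISA read-out of ICAM-1; HUVEC (primary human), 3C system, 24 h post-dosing; bidirectional fit vs DMSO baseline.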

Assay [14] concerns the target human Retinoic Acid Receptor beta (RARb), RARB (gene 5915) (UniProt P10826). Put plainly: ATG_RARb_TRANS: Attagene TRANS-FACTORIAL HepG2 Assay for human Retinoic Acid Receptor beta (AID 2283004; active = hit-call score of the fitted dose curve at least 0.9, where 1 is the maximum). In a few lines: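 Transient transfection of HepG2 with multiple reporter units → chemical dosing, 24 h → total RNA isolation → RT with oligo(dT) → reporter-specific PCR, 6-FAM primer extension, HpaI digest → capillary electrophoresis. Positive direction vs DMSO control.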

Assay [15] has as its target Retinoic acid receptor alpha (Homo sapiens) (UniProt P10276). As to the kind of experiment: ATG_RARa_TRANS: Attagene TRANS-FACTORIAL HepG2 Assay for human Retinoic Acid Receptor alpha (RARa) (AID 2283005; active = hit-call score of the fitted dose curve at least 0.9, where 1 is the maximum). In a few lines:
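HepG2 cells transiently transfected with multiple reporter units expressing chimeric RARα-GAL4 fusion, with GAL4-UAS-driven reporters. After 24 h compound exposure, reporter mRNA induction quantified by RT-PCR and capillary electrophoresis with fluorescent labeling; gain-of-signal fitted relative to DMSO control.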

A short description of assay [16]: BSK_3C_Proliferation: Cell Proliferation Assessment in the BioMAP Diversity Plus: 3C Assay (AID 2283006).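 For AC50: potency may reflect either rise or fall in cell number versus DMSO.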 As to conditions: primary human endothelial cells (HUVEC). In outline: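 HUVEC, sub-confluent; 48 h chemical exposure; 10% TCA fix, 0.1% SRB stain, A560 total protein. Gain or loss of signal fitted both directions vs DMSO control.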
Assay [17] addresses Peroxisome proliferator-activated receptor gamma (Homo sapiens) (UniProt P37231). Put plainly: ATG_PPARg_TRANS: Attagene TRANS-FACTORIAL HepG2 Assay for human Peroxisome Proliferator-activated Receptor-gamma (PPARg) (AID 2283007; active = hit-call score of the fitted dose curve at least 0.9, where 1 is the maximum). In outline:
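Gain-of-signal endpoint relative to DMSO, derived from reporter mRNA levels quantified by RT-PCR and capillary electrophoresis. Cells were HepG2 transiently expressing a chimeric NR-Gal4 construct with GAL4-UAS reporters, exposed to chemicals for 24 h.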

The target in assay [18] is Nuclear receptor subfamily 1 group I member 2 (Homo sapiens) (UniProt O75469). As to the kind of experiment: ATG_PXR_TRANS: Attagene TRANS-FACTORIAL HepG2 Assay for human Pregnane X Receptor (PXR) (AID 2283008; active = hit-call score of the fitted dose curve at least 0.9, where 1 is the maximum). In outline:
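Trans-factorial format: exogenous NR-Gal4 fusion activity, not endogenous factor, in transfected human HepG2 liver cells. After 24 h dosing, RNA isolated, reverse-transcribed, amplified and resolved by capillary electrophoresis; induction scored versus DMSO.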

A short description of assay [19]: ATG_NF_kB_CIS: Attagene CIS-FACTORIAL HepG2 Assay for human Nuclear Factor Kappa B (NF-kB) (AID 2282991). Conditions: HepG2 Attagene cis-factorial NF-kB reporter mRNA; actives raise or lower the signal. In a few lines: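 Measures mRNA induction of an NF-kB-responsive cis-element reporter in HepG2 cells transfected with multiple reporter units, sampled 24 h post-dosing; quantified by fluorescence after RT-PCR and capillary electrophoresis, fitted for activation or inhibition against DMSO.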

Assay [20] deals with human Peroxisome Proliferator-activated Receptor delta (PPARd), PPARD (gene 5467) (UniProt Q03181). As to the kind of experiment: ATG_PPARd_TRANS: Attagene TRANS-FACTORIAL HepG2 Assay for human Peroxisome Proliferator-activated Receptor delta (PPARd) (AID 2283002; active = hit-call score of the fitted dose curve at least 0.9, where 1 is the maximum). In outline:
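Multiplexed trans-activation format: HepG2 liver cells expressing exogenous NR-Gal4 chimeras and GAL4-UAS reporters were exposed for 24 h. Reporter mRNA was detected by RT-PCR with capillary electrophoresis fluorescence; activity fitted as gain of signal relative to DMSO.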

Results filed as inconclusive are left out. Active and inactive are the calls of the source. Rule for the calls, unless noted: active = hit-call score of the fitted dose curve at least 0.9, where 1 is the maximum; inactive = score below 0.9.

Sequence of Nuclear receptor subfamily 1 group I member 2 (Homo sapiens) (O75469 whole entry, looked up, the tested form may be a part): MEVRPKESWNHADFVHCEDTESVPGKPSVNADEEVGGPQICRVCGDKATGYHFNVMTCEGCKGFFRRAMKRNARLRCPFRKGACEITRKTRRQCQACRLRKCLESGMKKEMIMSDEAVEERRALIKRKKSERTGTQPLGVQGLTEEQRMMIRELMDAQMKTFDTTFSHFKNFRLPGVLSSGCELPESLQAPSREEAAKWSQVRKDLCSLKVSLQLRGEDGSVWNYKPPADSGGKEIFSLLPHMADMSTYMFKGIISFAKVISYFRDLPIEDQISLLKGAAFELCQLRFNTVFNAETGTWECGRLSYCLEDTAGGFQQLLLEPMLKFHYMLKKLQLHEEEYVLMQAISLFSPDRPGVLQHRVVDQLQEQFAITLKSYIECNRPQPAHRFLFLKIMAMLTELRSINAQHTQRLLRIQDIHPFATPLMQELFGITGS
Sequence of Cellular tumor antigen p53 (Homo sapiens) (P04637 whole entry, looked up): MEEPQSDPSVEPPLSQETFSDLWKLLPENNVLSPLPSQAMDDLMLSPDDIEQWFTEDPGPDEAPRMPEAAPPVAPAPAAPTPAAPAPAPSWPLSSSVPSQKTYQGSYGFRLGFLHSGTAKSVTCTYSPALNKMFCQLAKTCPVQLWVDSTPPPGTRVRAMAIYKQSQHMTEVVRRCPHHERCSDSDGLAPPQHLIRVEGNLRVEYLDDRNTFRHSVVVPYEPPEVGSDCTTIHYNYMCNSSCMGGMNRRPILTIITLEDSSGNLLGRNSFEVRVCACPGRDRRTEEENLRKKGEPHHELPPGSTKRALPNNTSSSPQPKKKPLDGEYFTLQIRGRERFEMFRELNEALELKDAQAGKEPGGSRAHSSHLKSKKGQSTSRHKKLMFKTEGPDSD
Sequence of human Retinoic Acid Receptor beta (RARb), RARB (gene 5915) (P10826 whole entry, looked up): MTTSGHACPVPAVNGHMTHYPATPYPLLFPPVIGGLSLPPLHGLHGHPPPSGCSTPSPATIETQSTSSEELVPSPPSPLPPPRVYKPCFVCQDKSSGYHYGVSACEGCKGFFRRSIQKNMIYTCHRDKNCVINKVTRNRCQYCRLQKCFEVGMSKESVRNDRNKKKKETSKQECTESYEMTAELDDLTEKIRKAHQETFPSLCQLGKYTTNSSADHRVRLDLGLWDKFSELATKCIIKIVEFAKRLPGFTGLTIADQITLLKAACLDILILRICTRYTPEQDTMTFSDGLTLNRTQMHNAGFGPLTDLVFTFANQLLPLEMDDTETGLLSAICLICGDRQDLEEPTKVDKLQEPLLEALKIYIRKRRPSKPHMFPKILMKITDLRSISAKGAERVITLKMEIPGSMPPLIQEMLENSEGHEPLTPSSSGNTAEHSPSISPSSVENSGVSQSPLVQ
Sequence of Myc proto-oncogene protein (Homo sapiens) (P01106 whole entry, looked up): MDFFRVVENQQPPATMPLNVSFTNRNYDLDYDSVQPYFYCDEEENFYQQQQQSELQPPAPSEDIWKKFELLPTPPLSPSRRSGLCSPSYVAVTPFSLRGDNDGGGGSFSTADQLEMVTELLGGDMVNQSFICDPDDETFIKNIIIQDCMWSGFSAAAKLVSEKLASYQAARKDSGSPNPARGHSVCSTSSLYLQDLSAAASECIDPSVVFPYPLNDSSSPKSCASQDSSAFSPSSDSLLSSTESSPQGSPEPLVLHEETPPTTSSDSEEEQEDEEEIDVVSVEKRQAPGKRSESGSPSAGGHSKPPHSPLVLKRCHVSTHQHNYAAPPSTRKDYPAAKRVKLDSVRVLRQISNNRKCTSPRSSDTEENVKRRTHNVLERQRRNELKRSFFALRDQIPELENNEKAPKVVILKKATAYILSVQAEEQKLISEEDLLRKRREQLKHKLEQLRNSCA
Sequence of human Peroxisome Proliferator-activated Receptor delta (PPARd), PPARD (gene 5467) (Q03181 whole entry, looked up, the tested form may be a part): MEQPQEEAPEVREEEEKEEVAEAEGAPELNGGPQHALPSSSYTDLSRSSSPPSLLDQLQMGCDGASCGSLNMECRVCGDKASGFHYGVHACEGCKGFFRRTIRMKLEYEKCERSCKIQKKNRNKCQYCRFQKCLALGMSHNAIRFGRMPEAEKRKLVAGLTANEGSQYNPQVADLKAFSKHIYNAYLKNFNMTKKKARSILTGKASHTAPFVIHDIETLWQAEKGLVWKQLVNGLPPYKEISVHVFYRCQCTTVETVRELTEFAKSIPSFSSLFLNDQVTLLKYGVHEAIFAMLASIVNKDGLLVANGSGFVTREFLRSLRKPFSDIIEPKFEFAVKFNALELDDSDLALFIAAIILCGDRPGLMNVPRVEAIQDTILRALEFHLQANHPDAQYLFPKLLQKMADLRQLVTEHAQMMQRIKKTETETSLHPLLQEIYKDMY
Sequence of Nuclear respiratory factor 1 (Homo sapiens) (Q16656 whole entry, looked up, the tested form may be a part): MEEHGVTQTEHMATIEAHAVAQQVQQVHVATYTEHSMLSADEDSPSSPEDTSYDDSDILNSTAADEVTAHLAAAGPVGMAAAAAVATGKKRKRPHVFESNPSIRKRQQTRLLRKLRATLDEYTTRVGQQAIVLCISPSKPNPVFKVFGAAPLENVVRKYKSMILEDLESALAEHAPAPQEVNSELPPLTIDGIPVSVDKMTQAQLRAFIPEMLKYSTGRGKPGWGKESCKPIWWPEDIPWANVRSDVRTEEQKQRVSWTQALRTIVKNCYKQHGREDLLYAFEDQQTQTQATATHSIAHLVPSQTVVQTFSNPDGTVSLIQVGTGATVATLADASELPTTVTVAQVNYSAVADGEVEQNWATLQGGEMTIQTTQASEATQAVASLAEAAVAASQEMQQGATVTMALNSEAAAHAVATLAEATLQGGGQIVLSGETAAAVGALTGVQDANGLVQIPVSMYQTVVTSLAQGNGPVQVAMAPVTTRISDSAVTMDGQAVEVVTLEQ
Sequence of human Peroxisome Proliferator-activated Receptor alpha (PPARa), PPARA (gene 5465) (Q07869 whole entry, looked up, the tested form may be a part): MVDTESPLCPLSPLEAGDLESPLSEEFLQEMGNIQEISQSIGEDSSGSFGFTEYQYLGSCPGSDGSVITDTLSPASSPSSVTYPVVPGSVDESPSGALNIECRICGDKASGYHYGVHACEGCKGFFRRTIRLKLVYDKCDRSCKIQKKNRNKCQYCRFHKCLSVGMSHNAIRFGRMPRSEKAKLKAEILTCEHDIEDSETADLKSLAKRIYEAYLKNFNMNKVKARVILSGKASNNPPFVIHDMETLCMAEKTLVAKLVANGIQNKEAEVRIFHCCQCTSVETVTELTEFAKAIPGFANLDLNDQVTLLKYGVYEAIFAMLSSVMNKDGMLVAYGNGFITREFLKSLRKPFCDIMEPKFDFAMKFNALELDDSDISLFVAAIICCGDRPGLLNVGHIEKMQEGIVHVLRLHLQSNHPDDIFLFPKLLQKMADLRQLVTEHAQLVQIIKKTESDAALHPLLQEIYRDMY
Sequence of Transcriptional activator Myb (Homo sapiens) (P10242 whole entry, looked up): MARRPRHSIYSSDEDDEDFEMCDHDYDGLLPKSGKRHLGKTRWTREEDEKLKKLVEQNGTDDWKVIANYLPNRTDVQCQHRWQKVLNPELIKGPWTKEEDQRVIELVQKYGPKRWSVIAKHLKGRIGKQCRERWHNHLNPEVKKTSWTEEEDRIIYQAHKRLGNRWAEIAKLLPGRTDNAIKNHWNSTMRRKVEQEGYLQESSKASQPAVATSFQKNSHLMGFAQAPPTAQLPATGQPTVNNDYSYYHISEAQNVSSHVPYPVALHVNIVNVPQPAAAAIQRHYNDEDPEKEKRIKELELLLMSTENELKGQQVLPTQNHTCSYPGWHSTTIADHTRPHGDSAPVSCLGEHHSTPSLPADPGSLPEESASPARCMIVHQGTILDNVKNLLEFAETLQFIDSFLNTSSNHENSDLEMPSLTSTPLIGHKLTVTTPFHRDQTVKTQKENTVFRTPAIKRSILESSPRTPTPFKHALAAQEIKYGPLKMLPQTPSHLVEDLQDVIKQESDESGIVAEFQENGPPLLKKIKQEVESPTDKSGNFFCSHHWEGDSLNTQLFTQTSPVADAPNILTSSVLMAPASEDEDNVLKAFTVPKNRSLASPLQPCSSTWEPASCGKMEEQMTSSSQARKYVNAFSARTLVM
Sequence of Peroxisome proliferator-activated receptor gamma (Homo sapiens) (P37231 whole entry, looked up, the tested form may be a part): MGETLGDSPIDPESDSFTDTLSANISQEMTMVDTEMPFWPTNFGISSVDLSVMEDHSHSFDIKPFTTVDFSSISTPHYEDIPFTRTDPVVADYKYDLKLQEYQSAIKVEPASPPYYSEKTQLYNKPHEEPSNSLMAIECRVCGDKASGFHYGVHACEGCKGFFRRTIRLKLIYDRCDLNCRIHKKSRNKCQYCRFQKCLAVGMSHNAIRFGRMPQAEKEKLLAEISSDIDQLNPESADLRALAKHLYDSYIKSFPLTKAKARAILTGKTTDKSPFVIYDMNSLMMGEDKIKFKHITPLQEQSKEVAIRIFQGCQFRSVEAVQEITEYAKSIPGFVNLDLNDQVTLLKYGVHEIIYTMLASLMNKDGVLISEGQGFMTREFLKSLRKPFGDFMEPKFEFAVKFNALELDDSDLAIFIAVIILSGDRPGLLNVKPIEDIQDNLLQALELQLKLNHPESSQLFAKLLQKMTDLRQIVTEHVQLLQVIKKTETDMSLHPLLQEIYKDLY
Sequence of Retinoic acid receptor alpha (Homo sapiens) (P10276 whole entry, looked up, the tested form may be a part): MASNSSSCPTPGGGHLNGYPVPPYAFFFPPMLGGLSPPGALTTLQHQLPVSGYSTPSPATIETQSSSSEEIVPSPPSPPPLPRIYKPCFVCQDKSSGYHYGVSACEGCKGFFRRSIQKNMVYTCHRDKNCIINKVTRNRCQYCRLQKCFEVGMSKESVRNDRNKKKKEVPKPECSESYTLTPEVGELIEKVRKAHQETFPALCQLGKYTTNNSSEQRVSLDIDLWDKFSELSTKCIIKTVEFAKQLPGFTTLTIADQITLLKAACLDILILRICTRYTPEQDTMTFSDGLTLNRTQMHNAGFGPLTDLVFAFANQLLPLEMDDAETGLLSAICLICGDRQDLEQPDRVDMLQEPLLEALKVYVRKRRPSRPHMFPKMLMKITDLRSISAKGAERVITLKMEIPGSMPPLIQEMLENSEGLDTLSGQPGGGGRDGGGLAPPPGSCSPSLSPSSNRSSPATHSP

As a reminder, the AC50 is the midpoint of the concentration-response curve, whichever way the signal moves. Regarding `Nc1ccc2ccccc2c1`, the call in assay [1], in assay [2], in assay [3], in assay [4], in assay [5] and in assay [6] was inactive. For the same compound, the compound was called inactive in [7], in assay [8], in [9], in [10], in assay [12] and in [13]. The compound was called inactive in assay [14], in assay [15], in [16], in assay [17] and in assay [18]. Further, the AC50 in [11] is 9.1 µM (active).
Take `CCCCOCCOP(=O)(OCCOCCCC)OCCOCCCC`: the compound was classed as inactive in [1], in assay [3], in assay [4], in assay [19], in assay [5] and in [6]. Besides, the call in assay [7], in assay [8], in assay [9], in assay [10], in assay [11] and in assay [12] was inactive. Further, the result in [20], in [13], in assay [14], in [15], in assay [16] and in assay [18] was inactive. The AC50 in assay [17] is 58.7 µM (active).
`CCOP(=S)(S)OCC`: the compound was called inactive in assay [1], in assay [2], in assay [3], in assay [4], in [6] and in assay [8]. Also, the outcome in assay [9], in assay [10], in assay [11], in [20], in assay [13] and in [17] was inactive. For the same compound, the AC50 is 67.4 µM (active) in [5] and 20.9 µM (active) in [16].
Regarding `O=P(Oc1ccccc1)(Oc1ccccc1)Oc1ccccc1`, the call in assay [1], in [2], in assay [3], in assay [4], in assay [19] and in assay [20] was inactive. Moreover, in [13], the outcome was inactive. The AC50 in [5] is 28.5 µM (active); in [6], 25.2 µM (active); in [8], 27.3 µM (active); in assay [9], 32.2 µM (active); in [10], 27.6 µM (active); in [11] it was 33.8 µM (active). Further, the AC50 in [16] is 24.9 µM (active); in [17], 5.5 µM (active).
Regarding `CSC(C)(C)C=NO`, the compound was classed as inactive in [1], in [2], in [3], in assay [4], in [5] and in assay [6]. Besides, the outcome in assay [8], in assay [9], in assay [10], in assay [11], in assay [12] and in [20] was inactive. In addition, the result in assay [13] and in assay [16] was inactive.
`Cc1ccc(C(=O)Cl)cc1`: the compound was called inactive in [1], in assay [2], in [3], in [4], in assay [19] and in [5]. In addition, the compound was classed as inactive in [6], in assay [12], in assay [15] and in [17].
Take `CC1(C)CN=C(NN=C(/C=C/c2ccc(C(F)(F)F)cc2)/C=C/c2ccc(C(F)(F)F)cc2)NC1`: the outcome in assay [1], in assay [4], in assay [19], in [20] and in assay [15] was inactive. For the same compound, the AC50 in assay [2] was 18 µM (active); in assay [3] it was 15.4 µM (active); in assay [5], 3.06 µM (active); in assay [6], 20.8 µM (active).
For `Nc1ccc(Sc2ccc(N)cc2)cc1`, the compound was classed as inactive in assay [1], in [2], in assay [3], in assay [4] and in [6]. In addition, the AC50 in [5] is 50.4 µM (active); in assay [17] it was 57.1 µM (active); in [18] it was 50.6 µM (active).
In the case of `CC(C)(C)N(NC(=O)c1ccc(Cl)cc1)C(=O)c1ccccc1`, the call in assay [1], in assay [2], in [3], in [4], in [5] and in assay [6] was inactive. Further, the outcome in assay [17] and in assay [18] was inactive.
